# In ChEMBL document CHEMBL3988442, “University of Dundee, Small-Polar-MMV Screening Library” (2021):
# About 1,200 (3.2%) of roughly 38,000 compounds showed an effect of 50% or more. The median lay at about -58%. The entries come from a sample that favours strong results as a whole.
# Tested on: Plasmodium falciparum
# Assay: Calibr Malaria Delayed Death Assay SOP
# Type: functional, organism-based
# Set-up: scale not given: in the data most compounds retested in dose-response had high values
# Details: concentration 4.99e-06 (unit not given; other assays of the set use mol/L)
row,Compound,Percent Effect [%]
1,CC[C@@]1(O)CCN(c2ncc(Cl)cc2F)C[C@H]1O,-98.16
2,Cn1cnnc1CCC(=O)N1CCCC(OCc2cccnc2)C1 (centres undefined),-207.3
3,O=C(NC1CC1)C1CCN(c2cccc(C(F)(F)F)n2)CC1,78.5
4,CCOc1cccc(CNC(C)c2ccc(-n3ccnc3)cc2)c1O (centres undefined),74.87
5,Cc1cc(S(=O)(=O)N2CCCN3CCCC3C2)ccc1F (centres undefined),67.89
6,Cn1nc2c(c1NC(=O)c1ccc(C3CCCN3C3CCC3)s1)CCC2 (centres undefined),4.44
7,O=C(NCc1ccccc1)NCC(O)c1cccc(F)c1 (centres undefined),-134.7
8,NC(=O)C1CN(c2ccc3cc(Br)ccc3n2)CCO1 (centres undefined),-657.4
9,CN(C)c1ccccc1CN1CCCCC1CNS(C)(=O)=O (centres undefined),58.92
10,CCOC(=O)N1CCN(c2nc(CCN)nc3sc(C)c(C)c23)CC1,65.93
11,CC(C(=O)N1CCc2sccc2C1)N1CCC(N2CCCC2)CC1 (centres undefined),51.04
12,CCc1cnc(CN(C)C2CCN(CCCNS(C)(=O)=O)C2)o1 (centres undefined),-33.46
13,Cc1nn(Cn2ccc(C(=O)N3CCOCC3)n2)c(C)c1Cl,-94.44
14,Cc1noc([C@@H]2C[C@@H]3CCN(c4nnc(C)s4)C[C@H]3O2)n1.O=C(O)C(F)(F)F,-44.29
15,Cc1cnc(N2CCC(OCCN3CCCCC3)C2)nc1C (centres undefined),23.23
16,COc1ccc(CN2C[C@@H](CN(C)C)[C@@H](CO)C2)c(Cl)c1OC,-21.55
17,CC(C)C(NC(=O)NCCNc1ccccn1)c1cccs1 (centres undefined),11.18
18,COC1CCN(CCNC(=O)NCC(C)c2cccc(C)c2)CC1 (centres undefined),54
19,CC(=O)N(C)CC(=O)NCC1(c2c(F)cccc2F)CCCC1,-102.3
20,CN(C)C1CCCN(C(=O)NCCc2cc(F)ccc2F)C1 (centres undefined),-83
21,O=C(O)C(F)(F)F.OCCN1CCC(F)(F)C2(CCN(c3cnccn3)C2)C1 (centres undefined),-58.35
22,Cc1c(C(C)NC2CCOCC2)cnn1-c1ccc(F)cc1F (centres undefined),-4.766
23,Cc1cnn(Cc2ccc(NC(=O)N3CCCC3)cc2)c1,-108.6
24,O=C(CNC(=O)C1(c2ccc(F)cc2F)CCC1)Nc1cccnc1,-130.4
25,CCc1ccccc1OCCN1C[C@@H](NS(C)(=O)=O)[C@H](C(C)C)C1,45.03

row,Compound,Percent Effect [%]
1,O=C(CSc1ccccn1)N1CCC(OCc2cccnc2)CC1,-154
2,COc1ccc(Br)cc1CC(=O)N1CCCC1,-142.1
3,CC(C)COCCC(=O)NCCC(=O)N1CCN(c2ccccn2)CC1,-146.7
4,COc1ccccc1CN(C)C(=O)CN1CC(n2nc(C)cc2C)C1,77.58
5,Cc1cc(N(Cc2cccnc2)C2CC2)n2nc(C(F)(F)F)nc2n1,22.81
6,CC(C)c1nc(C2CCCN(c3nccc(C(F)(F)F)n3)C2)no1 (centres undefined),-82.41
7,CCC(CO)NC(=O)NCc1cc(C#N)ccc1F (centres undefined),-31.58
8,CC(C)Cc1cc(C(=O)NCC2CCCN(Cc3ccco3)C2)on1 (centres undefined),-23.35
9,CC(C)c1nn(C)c(N(C)C)c1CNC1CCc2cc(F)ccc21.Cl (centres undefined),-3.129
10,CC(C)[C@@H]1CN(S(=O)(=O)c2cccc(C(=O)O)c2)C[C@H]1N(C)C,-75.82
11,CNc1nc2ncc(Cl)cc2cc1C#N,-168.4
12,CC(CC(=O)N1CCCN(Cc2cscn2)CC1)n1cccc1 (centres undefined),4.954
13,CC(C)c1nccc(CN2CCC(c3nc4ccccc4n3C)CC2)n1,-101.6
14,Cc1cc(C)c(-n2cccn2)c(CN2CCOCC(CN(C)C)C2)c1 (centres undefined),34.59
15,CCCn1cc(S(=O)(=O)N[C@H]2CN(CC(N)=O)C[C@@H]2C2CC2)cn1,-97.89
16,Cc1nc(CSCc2ccc(OCC(F)(F)F)nc2)no1,-117.9
17,CC(C)C(C(=O)N1CCCN(c2cccnn2)CC1)n1cncn1 (centres undefined),-14.43
18,CCN(Cc1cnn(CC)c1)Cc1c(Cl)cncc1Cl,-11.88
19,Clc1ccccc1C1(c2ccnc(C3CCCC3)n2)CCNCC1,82.68
20,COCCOCC(=O)Nc1ccccc1F,-49.03
21,O=C(C1CC(=O)N(c2n[nH]c3cc(Br)ccc23)C1)N1CCSCC1 (centres undefined),-122.2
22,CC(NC(=O)Cc1ccccc1F)(C(N)=O)c1cccc(Cl)c1 (centres undefined),-10.09
23,CCC1CN(C(=O)c2ccccc2C(C)=O)CCN1C(C)C (centres undefined),-70.36
24,CNC(=O)c1cc2c(nc1NCC1CC1)CCN(c1ncccn1)CC2,-64.19
